Out of some 5,500 compounds screened, about 2,000 (36%) were called active. Inconclusive results (about 18%) are left out. Cut-off read from the data, not from the text of the source: active = normalized growth mostly below about 0.91 (no sharp cut-off); inconclusive = no clear call, values can overlap the other calls; inactive = mostly above about 0.92. Some of the results follow.
Assay: chemical genetic growth profiling, strain panel (AID 1159580);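 note: tested at 20 µM; growth read once vehicle control cultures reached saturation at 30 °C; 1 = growth at the plate median or of vehicle wells; lower values mean less growth of the strain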
Details: growth OD

Measured: normalized growth

C=C[C@@](C)(O)CCC1C(=C)C[C@H](O)C2C(C)(C)CCCC12C (some centres not stated)
inactive: S. cerevisiae deletion strains, locus YJR075W, strain HOC1, stronger effect = lower value 1.01 | S. cerevisiae deletion strains, locus YKL009W, strain mrt4, stronger effect = lower value 1.01 | S. cerevisiae deletion strains, locus YKL068W, stronger effect = lower value 1.01 | S. cerevisiae deletion strains, locus YKL085W, strain MDH1 (second series), stronger effect = lower value 1.02 | S. cerevisiae deletion strains, locus YKL085W, strain MDH1, stronger effect = lower value 1.02 | S. cerevisiae deletion strains, locus YKL160W, strain elf1, stronger effect = lower value 0.981 | S. cerevisiae deletion strains, locus YKL190W, strain CNB1, stronger effect = lower value 1.01 | S. cerevisiae deletion strains, locus YKR001C, strain vps1, stronger effect = lower value 1.01 | S. cerevisiae deletion strains, locus YKR026C, strain gcn3, stronger effect = lower value 0.992 | S. cerevisiae deletion strains, locus YKR091W, strain srl3, stronger effect = lower value 0.991 | S. cerevisiae deletion strains, locus YLL001W, strain dnm1, stronger effect = lower value 0.97 | S. cerevisiae deletion strains, locus YLL026W, stronger effect = lower value 0.998 | S. cerevisiae deletion strains, locus YLL041C, strain sdh2, stronger effect = lower value 0.984 | S. cerevisiae deletion strains, locus YLR027C, strain aat2, stronger effect = lower value 0.995 | S. cerevisiae deletion strains, locus YLR039C, strain RIC1, stronger effect = lower value 0.949 | S. cerevisiae deletion strains, locus YLR058C, strain SHM2, stronger effect = lower value 1.01 | S. cerevisiae deletion strains, locus YLR102C, strain apc9, stronger effect = lower value 1.03 | S. cerevisiae deletion strains, locus YLR113W, strain HOG1, stronger effect = lower value 0.867 | S. cerevisiae deletion strains, locus YLR221C, strain rsa3, stronger effect = lower value 0.968 | S. cerevisiae deletion strains, locus YLR258W, strain gsy2, stronger effect = lower value 0.983 | S. cerevisiae deletion strains, locus YLR262C, strain YPT6 (second series), stronger effect = lower value 0.876 | S. cerevisiae deletion strains, locus YLR262C, strain YPT6, stronger effect = lower value 0.943 | S. cerevisiae deletion strains, locus YLR268W, strain sec22, stronger effect = lower value 1.01 | S. cerevisiae deletion strains, locus YLR320W, strain mms22, stronger effect = lower value 0.946 | S. cerevisiae deletion strains, locus YLR330W, strain CHS5, stronger effect = lower value 1.01 | S. cerevisiae deletion strains, locus YLR342W, strain FKS1 (second series), stronger effect = lower value 0.985 | S. cerevisiae deletion strains, locus YLR342W, strain FKS1, stronger effect = lower value 0.976 | S. cerevisiae deletion strains, locus YLR357W, strain rsc2, stronger effect = lower value 1.01 | S. cerevisiae deletion strains, locus YLR370C, strain arc18, stronger effect = lower value 0.976 | S. cerevisiae deletion strains, locus YLR371W, strain rom2, stronger effect = lower value 1.04 | S. cerevisiae deletion strains, locus YLR384C, strain iki3, stronger effect = lower value 0.98 | S. cerevisiae deletion strains, locus YLR418C, strain cdc73, stronger effect = lower value 0.994 | S. cerevisiae deletion strains, locus YML016C, strain PPZ1, stronger effect = lower value 1 | S. cerevisiae deletion strains, locus YML032C, strain rad52, stronger effect = lower value 1.05 | S. cerevisiae deletion strains, locus YML120C, strain ndi1, stronger effect = lower value 0.99 | S. cerevisiae deletion strains, locus YML124C, strain tub3, stronger effect = lower value 1.02 | S. cerevisiae deletion strains, locus YMR058W, strain fet3, stronger effect = lower value 0.995 | S. cerevisiae deletion strains, locus YMR078C, strain ctf18, stronger effect = lower value 1.03 | S. cerevisiae deletion strains, locus YMR125W, strain sto1, stronger effect = lower value 1.01 | S. cerevisiae deletion strains, locus YMR129W, stronger effect = lower value 0.985 | S. cerevisiae deletion strains, locus YMR205C, strain PFK2, stronger effect = lower value 0.934 | S. cerevisiae deletion strains, locus YMR223W, strain ubp8, stronger effect = lower value 1.02 | S. cerevisiae deletion strains, locus YMR231W, strain pep5, stronger effect = lower value 0.999 | S. cerevisiae deletion strains, locus YMR263W, strain SAP30, stronger effect = lower value 1.01 | S. cerevisiae deletion strains, locus YMR307W, strain GAS1, stronger effect = lower value 1.01 | S. cerevisiae deletion strains, locus YNL067W, strain RPL9B, stronger effect = lower value 0.996 | S. cerevisiae deletion strains, locus YNL071W, strain lat1, stronger effect = lower value 0.928 | S. cerevisiae deletion strains, locus YNL128W, strain TEP1, stronger effect = lower value 1.01 | S. cerevisiae deletion strains, locus YNL153C, strain GIM3, stronger effect = lower value 1.01 | S. cerevisiae deletion strains, locus YNL183C, strain NPR1, stronger effect = lower value 0.923 | S. cerevisiae deletion strains, locus YNL209W, strain ssb2, stronger effect = lower value 0.998 | S. cerevisiae deletion strains, locus YNL233W, strain BNI4, stronger effect = lower value 1.02 | S. cerevisiae deletion strains, locus YNL248C, strain rpa49, stronger effect = lower value 0.984 | S. cerevisiae deletion strains, locus YNL250W, strain rad50, stronger effect = lower value 1.03 | S. cerevisiae deletion strains, locus YNL271C, strain bni1, stronger effect = lower value 1.03 | S. cerevisiae deletion strains, locus YNL298W, strain CLA4, stronger effect = lower value 1.02 | S. cerevisiae deletion strains, locus YNL307C, strain MCK1, stronger effect = lower value 1 | S. cerevisiae deletion strains, locus YNL322C, strain KRE1 (second series), stronger effect = lower value 0.986 | S. cerevisiae deletion strains, locus YNL322C, strain KRE1, stronger effect = lower value 1.01 | S. cerevisiae deletion strains, locus YNR049C, strain mso1, stronger effect = lower value 0.994 | S. cerevisiae deletion strains, locus YNR052C, strain pop2, stronger effect = lower value 1.02 | S. cerevisiae deletion strains, locus YOL006C, strain TOP1, stronger effect = lower value 0.935 | S. cerevisiae deletion strains, locus YOL012C, strain htz1 1.27 | S. cerevisiae deletion strains, locus YOL147C, strain pex11, stronger effect = lower value 1.02 | S. cerevisiae deletion strains, locus YOR001W, strain rrp6, stronger effect = lower value 0.984 | S. cerevisiae deletion strains, locus YOR061W, strain CKA2, stronger effect = lower value 1.01 | S. cerevisiae deletion strains, locus YOR069W, strain VPS5, stronger effect = lower value 1.01 | S. cerevisiae deletion strains, locus YOR070C, strain gyp1, stronger effect = lower value 0.986 | S. cerevisiae deletion strains, locus YOR080W, strain dia2, stronger effect = lower value 0.998 | S. cerevisiae deletion strains, locus YOR083W, strain WHI5, stronger effect = lower value 0.964 | S. cerevisiae deletion strains, locus YOR106W, strain vam3, stronger effect = lower value 0.978 | S. cerevisiae deletion strains, locus YOR136W, strain idh2, stronger effect = lower value 1.03 | S. cerevisiae deletion strains, locus YOR144C, strain elg1, stronger effect = lower value 1.02 | S. cerevisiae deletion strains, locus YOR184W, strain ser1, stronger effect = lower value 1.01 | S. cerevisiae deletion strains, locus YOR231W, strain MKK1, stronger effect = lower value 0.923 | S. cerevisiae deletion strains, locus YOR265W, strain rbl2, stronger effect = lower value 0.992 | S. cerevisiae deletion strains, locus YOR270C, strain vph1, stronger effect = lower value 0.886 | S. cerevisiae deletion strains, locus YOR290C, strain snf2, stronger effect = lower value 0.934 | S. cerevisiae deletion strains, locus YOR316C, strain cot1, stronger effect = lower value 1.03 | S. cerevisiae deletion strains, locus YPL051W, strain arl3, stronger effect = lower value 0.975 | S. cerevisiae deletion strains, locus YPL055C, strain LGE1, stronger effect = lower value 1.01 | S. cerevisiae deletion strains, locus YPL078C, strain atp4, stronger effect = lower value 0.978 | S. cerevisiae deletion strains, locus YPL106C, strain sse1, stronger effect = lower value 1.03 | S. cerevisiae deletion strains, locus YPL240C, strain hsp82, stronger effect = lower value 0.984 | S. cerevisiae deletion strains, locus YPL241C, strain CIN2, stronger effect = lower value 1.01 | S. cerevisiae deletion strains, locus YPL256C, strain CLN2, stronger effect = lower value 0.953 | S. cerevisiae deletion strains, locus YPR119W, strain clb2, stronger effect = lower value 1.03 | S. cerevisiae deletion strains, locus YPR141C, strain kar3, stronger effect = lower value 1.03 | S. cerevisiae deletion strains, locus YPR163C, strain tif3, stronger effect = lower value 1.02 | S. cerevisiae deletion strains, locus YPR167C, strain met16, stronger effect = lower value 1.02 | S. cerevisiae deletion strains, strain wtn01, stronger effect = lower value 1.02 | S. cerevisiae strains, strain wild type, stronger effect = lower value 1.01

From PubChem BioAssay AID1159580 (chemical genetic matrix, 2015)
